NadD block: NadD (S. aureus) enzyme inhibition; purified NadD enzyme, colorimetric absorbance read-out; inhibition, % at 20 µM; 360,000 tested, 0.78% active; AID 602399; in the data active means inhibition above about 26%
GRK2 aptamer HTS: human GRK2 inhibition via aptamer displacement; P25098; bead flow cytometry, FAM-aptamer displacement from GRK2; inhibition of aptamer binding, % at 10 µM; 330,000 tested, 0.59% active;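 active means inhibition of aptamer binding above 40%, roughly 3 SD of noise, on plates passing a quality check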;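 further: median bead fluorescence of bound FAM aptamer so fluorescent compounds give negative values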
Granule exo inh: lytic granule exocytosis inhibition. 360,000 tested, 0.66% active. AID 651702. TALL-104 LAMP-1 surface exposure, flow cytometry; cells stimulated with thapsigargin and PMA. inhibition, % at 10 µM;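 active means inhibition above about 55%, limit read from the data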
PP1 counter: PP1-alpha (human) inhibition in PP5 counter-screen | AID 2235 | P62136 | inhibition, % at 6.7 µM | 320,000 tested, 0.9% active | purified PP1alpha, OMFP fluorescence;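 active means inhibition above the mean inhibition of all tested compounds plus 3 SD, computed separately for each screening campaign, cut at about 15% in these data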
Beta2AR agonist: agonists of human beta-2 adrenergic receptor inducing internalization. P07550. Am2.2-beta2AR cells, FAP receptor internalization, flow cytometry. response, % (no concentration beside the values). 340,000 tested, 0.43% active. AID 504454;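 active means response above a set limit, near 3 SD of response in nonfluorescent compounds, cut at about 42% in these data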
Target sequence (P07550 whole entry, looked up): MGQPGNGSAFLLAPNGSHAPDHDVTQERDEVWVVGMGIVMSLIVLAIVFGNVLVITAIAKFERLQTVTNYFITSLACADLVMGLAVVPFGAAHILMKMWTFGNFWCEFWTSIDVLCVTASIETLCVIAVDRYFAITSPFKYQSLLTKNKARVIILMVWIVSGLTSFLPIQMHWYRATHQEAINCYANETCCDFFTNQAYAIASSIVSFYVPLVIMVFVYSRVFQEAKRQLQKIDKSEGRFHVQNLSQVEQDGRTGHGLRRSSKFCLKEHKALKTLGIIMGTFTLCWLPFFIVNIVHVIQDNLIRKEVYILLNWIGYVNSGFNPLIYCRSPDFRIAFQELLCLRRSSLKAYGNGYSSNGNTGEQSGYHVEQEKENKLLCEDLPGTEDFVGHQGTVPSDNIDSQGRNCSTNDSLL
GRK2 inh confirm: confirmation of human GRK2 inhibitors displacing RNA aptamer | shares compounds with GRK2 aptamer HTS | bead-bound GRK2, FAM-aptamer displacement, flow cytometry | aptamer displacement, % at 10 µM | 2,000 tested, 4% active | AID 504451;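 active means aptamer displacement above 40%, near three times the noise of non-fluorescent compounds, on plates passing quality checks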;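 further: negative values mostly reflect intrinsic compound fluorescence rather than true enhancement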
Aptamer quench 1: fluorescent aptamer quenching in GRK2 counter-screen dose response | shares compounds with GRK2 aptamer HTS | fluorescence change (kMESF span), kMESF (no concentration beside the values) | Fluorescent RNA aptamer beads, flow cytometry; active compounds read high | 110 tested, under 10 active;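 active means compounds whose bead fluorescence drops by more than 37 kMESF across the dose range, marking them as dye quenchers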
FAM quench CP1: aptamer fluorescence quenching in GRK2 counter-screen. shares compounds with GRK2 aptamer HTS. fluorescence response (% of DMSO), % at 10 µM. 2,000 tested, under 10 active. Carboxyfluorescein RNA aptamer on beads, flow cytometry quenching; active compounds read low;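 active means compounds that quench the bead-bound fluorescent RNA probe, cutting fluorescence to under half of the solvent control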;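 further: counterscreen run without GRK2 so only probe quenching by compound is measured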
FAM quench DR: quenches fluorescent RNA aptamer, GRK2 hit artifact | 35 tested, under 10 active | AID 588496 | shares compounds with GRK2 aptamer HTS | Bead-bound FAM RNA aptamer fluorescence quenching, flow cytometry; active compounds read low | fluorescence ratio to DMSO, % at 11.1 µM;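 active means compounds that dim the fluorescent label, raw bead signal shifting by over 33 units between lowest and highest dose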
The depositor's hits bear a star; · = not tested or not shown. Shown are actives, neighbours in structure and some others; about 2.9% of the full set was active somewhere.

SMILES	NadD block	GRK2 aptamer HTS	Granule exo inh	PP1 counter	Beta2AR agonist	GRK2 inh confirm	FAM quench CP1	others
O=C(/C=C/c1ccco1)OCC(=O)N1CCCCC1	-1	76*	32	·	0	48*	93	Aptamer quench 1=-2.7
O=C(O)c1c2c(nc3ccc(S(=O)(=O)N4CCC(C(=O)N5CCCCC5)CC4)cc13)CCCC2	0	84*	-4	2	-3	-1	98
CC(C)CNC(=O)c1ccc(NC(=O)c2cccs2)cc1	-3	0	1	-1	-15	·	·
Cc1cc(C)c(NC(=O)CN2C(=O)NC3(CCCCC3)C2=O)c(Cl)c1	-4	83*	3	-2	-10	3	96
Cc1cc(/C=N\NC(=O)CC(=O)NC2CCCCC2)c(C)n1-c1cccc(Cl)c1Cl	6	1	1	6	3	·	·
CCOC(=O)c1c(NC(=O)COC(=O)C2CC2C)sc(C)c1C (centres undefined)	-8	4	-5	1	5	·	·
Cc1ccc(S(=O)(=O)N2CCOCC2)cc1NC(=O)CNCC1CCCCC1	-11	0	-3	-1	-17	·	·
CCC(C)NC(=O)c1ccc2nc(-c3ccc(OC)c(OC)c3)c(-c3ccc(OC)c(OC)c3)nc2c1 (centres undefined)	-7	5	8	-1	22	·	·
Cc1occc1C(=O)Nc1cccc(C(=O)NCc2ccccc2)c1	-7	0	2	1	-4	-2	100
Cc1ccc(C(=O)N/N=C/c2cc(Br)ccc2O)cn1	2	73*	-3	-3	-10	-1	93
Cc1ccc(NC2=C/C(=N/S(=O)(=O)c3cccs3)c3ccccc3C2=O)cc1C	0	1	1	2	5	·	·
O=C(NC(=S)Nc1cc(Cl)ccc1Cl)c1ccco1	-6	·	1	·	·	·	·
Cc1cc(NC(=O)CCC(=O)N(CC(=O)NCC2CCCO2)c2ccc(C(C)C)cc2)no1 (centres undefined)	5	0	-2	-1	4	·	·
O=S(=O)(O)c1cc(O)c2c(O)c(N=Nc3cc(Cl)ccc3O)c(S(=O)(=O)O)cc2c1	-1	99*	7	11	15	70*	100	Aptamer quench 1=6.6
CCOC(=O)/C=c1/s/c(=C/c2ccccc2OC)c(=O)n1CC(=O)N1CCOCC1	-3	·	-1	·	-5	·	·
CCCOC(=O)c1cc(-c2ccc(/C=C3/C(=O)N(C)C(=O)C(C#N)=C3C)o2)ccc1Cl	11	52*	-1	-2	11	0	96
CC1CCCCC12NC(=O)N(CC(=O)c1ccc(Cl)s1)C2=O (centres undefined)	1	3	-3	-3	-5	·	·
C#CCOCCOCCOCCNc1nc(N2CCN(C(=O)Cn3cc(CCCCN)nn3)CC2)nc(N2CCN(C(=O)[C@H]([C@@H](C)CC)n3cc(CCCN=C(N)N)nn3)CC2)n1	-4	0	2	-2	-1	·	·
COc1ccc(NC(=O)/C(N=Nc2cc(S(=O)(=O)Nc3ccc(OC)cc3)ccc2OC)=C(\C)O)cc1	-1	6	-3	8	2	·	·
Nc1ccn(CC(=O)NCc2ccccn2)c(=O)n1	2	77*	-3	0	-2	-1	95
CCOc1ccc(NC(=S)NC(=O)c2ccco2)cc1	-5	74*	-2	-2	1	-3	101
COc1ccc(-c2nc3cc(NC(=O)c4ccc5c(c4)OCO5)ccc3o2)cc1	2	0	-1	3	4	·	·
O=C(c1ccc(Cl)cc1[N+](=O)[O-])N1CCN(c2ccccn2)CC1	-10	82*	3	-3	-5	-5	102
COc1cccc(O)c1CN1CCC(n2nccc2NC(=O)c2ccc3c(c2)OCO3)CC1	1	0	-4	-3	1	·	·
CC(C)(C)c1cc(NCc2ccccn2)n2ncc(-c3ccc(Cl)cc3)c2n1	2	·	14	-3	2	·	·
Fc1ccccc1OCC1CCCN(Cc2nc(CC3CC3)no2)C1 (centres undefined)	4	0	-1	-1	-3	·	·
CCOc1ccc(NC(=O)CC2C(=O)N(c3ccccc3)C(=O)N2Cc2ccco2)cc1 (centres undefined)	-4	2	-1	-3	1	·	·
CC(C)c1nc(SCC(=O)Nc2ccc(N(C)C)cc2)c2ccccc2n1	4	0	-1	2	-17	·	·

Screening results deposited in PubChem BioAssay by several laboratories.
